In the library only some 10% were active in any assay of this set; here they are far more common.
Lamin A splicing: qHTS Assay for Modulators of Lamin A Splicing; HeLa LMNA splicing GFP/RFP minigene ratio, 48 h; Potency, µM (top dose mostly 46.1 µM), hits mostly inhibitors; hit rate 0.01% among 200,000; AID 1487, 2009; active = well fitted inhibition curve with a large enough effect in the signal ratio, with a control signal flat, not every such curve was filed as active; inconclusive = small, poorly fitted or top-dose-only effect, or effect the other way, or a change in a side signal; the % refers to the signal ratio
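Read-out is the ratio of GFP to DsRed2 object intensity, acquired by 488 nm laser-scanning cytometry on HeLa lamin A-EGFP minigene reporter cells. Compound incubation 48 hrs at 37 °C in Opti-MEM with 2% FBS; DMSO 0.5% final.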
Luc counter: Counterscreen for Luciferase (Kinase-Glo TM) Inhibition; Luciferin 4-monooxygenase (Photuris pensylvanica), Q27757; hit rate 0.28% among 200,000; Potency, µM (titrated, usually from 38.3 µM), usual class: inhibitors; AID 1379, 2008; Kinase-Glo luciferase, ATP luminescence, 8 min; active = well fitted inhibition curve with a large enough effect; inconclusive = small, poorly fitted or top-dose-only effect; note: nearly all actives have a fitted effect of over 60% in size
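Luminescence was the read-out, taken after 8-minute incubation at ambient temperature. Luciferase turned over luciferin with 10 uM ATP in imidazole pH 7.2 buffer containing KCl, MgCl2, Tween 20 and BSA.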
IMPase cell inh: qHTS Assay for Identifying the Cell-Membrane Permeable IMPase Inhibitors; Inositol monophosphatase 1 (Rattus norvegicus), P97697; CHO-M1 cells, IP1 accumulation, HTRF TR-FRET ratio; inhibition (IP1 accumulation), % at 46.1 µM; 120,000 tested, under 10 active; active = well fitted curve in the direction sought with a large enough effect in the signal ratio, not every such curve was filed as active; inconclusive = small, poorly fitted or top-dose-only effect, or a change in a side signal; inactive = no such curve, though single readings can be large or run the other way; the % refers to the signal ratio;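 note: cells stimulated with carbachol in lithium chloride buffer; higher means more IMPase inhibition seen as more IP1 and lower FRET ratio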
Target sequence (P97697 whole entry, looked up): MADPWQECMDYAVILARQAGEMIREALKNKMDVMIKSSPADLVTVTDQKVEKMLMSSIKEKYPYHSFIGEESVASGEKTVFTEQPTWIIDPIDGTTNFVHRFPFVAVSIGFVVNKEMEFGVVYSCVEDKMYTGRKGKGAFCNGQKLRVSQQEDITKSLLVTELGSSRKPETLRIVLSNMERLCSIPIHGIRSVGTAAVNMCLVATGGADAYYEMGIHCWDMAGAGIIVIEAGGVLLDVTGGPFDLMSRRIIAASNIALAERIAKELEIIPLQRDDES
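CHO-M1 cells (CHO stably expressing M1 receptor), compound up to 46 uM final, stimulated with carbachol (50 uM as added) in buffer with 50mM LiCl, pH 7.4, 30 min at 37C. Cytosolic IP1 read by TR-FRET; AC50 from Hill fits.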
PNC inhibitor: High Content Assay for Compounds that inhibit the Assembly of the Perinucleolar Compartment; PC3M PTB-GFP, PNC prevalence imaging, 16 h; hits give low values; activity change (PNC), negative = inhibition, % at 10 µM; hit rate 3.1% among 140,000;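 active = readout at or below -70, meaning at least 70% loss of cells showing the perinucleolar compartment, a nuclear body marking cancer cells; inconclusive = readout between -30 and a set limit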
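Compounds are pinned in duplicate onto adhered PC3M cells stably expressing GFP-tagged PTB and incubated 16 h at 37 C. Cells are then fixed, nuclei stained with Hoechst, and PNC-positive cells counted.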
ALDH1A1 inh: qHTS Assay for Inhibitors of Aldehyde Dehydrogenase 1 (ALDH1A1); Aldehyde dehydrogenase 1A1 (Homo sapiens), P00352; Purified ALDH1A1, NADH fluorescence, propionaldehyde substrate; Potency, µM (highest dose often 75.3 µM), usual class: inhibitors; hit rate 7.3% among 220,000; AID 1030, 2008
HPGD inh: qHTS Assay for Inhibitors of HPGD (15-Hydroxyprostaglandin Dehydrogenase); purified HPGD, NADH fluorescence kinetic, PGE2 substrate; Potency, µM, most hits filed as inhibitors; hit rate 4.3% among 150,000
Target sequence (P15428 whole entry, looked up): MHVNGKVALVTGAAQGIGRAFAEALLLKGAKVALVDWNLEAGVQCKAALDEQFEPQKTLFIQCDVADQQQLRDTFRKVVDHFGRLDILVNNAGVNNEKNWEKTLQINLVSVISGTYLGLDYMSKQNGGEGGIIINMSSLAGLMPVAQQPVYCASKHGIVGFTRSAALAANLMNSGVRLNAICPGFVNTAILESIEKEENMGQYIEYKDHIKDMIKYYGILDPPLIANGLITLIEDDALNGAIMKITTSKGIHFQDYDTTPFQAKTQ
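NADH formation kinetics: reaction with 30 uM PGE2 and 1 mM NAD+ (final), 20 nM enzyme, Tris-HCl pH 8 with Tween 20, after 15 min compound preincubation at room temperature. Fluorescence change, last versus first of five reads.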
A number is an active result; . = inactive; ? = inconclusive; / = no result given; [ ] = dose if it differs, or a comment. Unless noted, calls come from the whole dose curve; as a rule, active = well fitted inhibition curve with a large enough effect (not every such curve was filed as active); inconclusive = small, poorly fitted or top-dose-only effect, or another doubt; inactive = no such curve, though single readings can be large or run the other way.

SMILES	Lamin A splicing	Luc counter	IMPase cell inh	PNC inhibitor	ALDH1A1 inh	HPGD inh
CCOC(=O)c1c(NC(C)=O)sc2c1CCCNC2=O	.	/	.	.	13µM	/
Cc1ccc(/C=N/NC(=O)CSc2nnc(-c3ccccc3)n2-c2ccc(Cl)cc2)o1	.	.	.	?	?	.
Cc1c(Br)c([N+](=O)[O-])nn1CCCC(=O)Nc1sc2c(c1C(N)=O)CCC(C)C2 (stereo not given)	.	.	/	?	25.1µM	11.2µM
COc1cccc(/C=N/n2c(-c3n[nH]c4c3CCC4)n[nH]c2=S)c1O	.	.	/	.	?	?
Cc1ccccc1-n1c2nc(=O)[nH]c(=O)c-2cc2c(Cl)cccc21	/	/	.	/	/	/
O=C(CSc1nnnn1-c1cccc2c1CCCC2)NC1CCCC1	.	.	.	?	?	?
Oc1ccc2ccccc2c1CN(Cc1c(O)ccc2ccccc12)C1CCCCC1	/	.[7.66 µM]	/	/	?	.
COc1ccc(C(=O)CSc2ccc(-c3ccco3)nn2)cc1	.	.	.	?	22µM	.
c1cc2c(cc1Nc1nc(-c3ccc4c(c3)OCO4)cs1)OCCO2	.	.	.	?	18µM	.
CC(=O)N1CCN(c2ccc(NC(=O)C(C)Oc3ccc(Cl)cc3Cl)cc2)CC1 (stereo not given)	.	.	.	?	?	20µM
O=C(/C=C/NNC(=O)c1ccccc1)c1ccc(Br)cc1	.	.	.	.	?	.
CC(=O)c1ccc(NC(=O)CN2C(=O)CCc3ccccc32)cc1	.	/	/	/	/	/
CN1C(=O)C(CC(=O)Nc2ccc(F)cc2)N(Cc2cccs2)C1=S (stereo not given)	?	/	/	/	.	/
CC1CCN(C(=O)CCCOc2cc(=O)n(C)c3ccccc23)CC1	.	.	.	?	?	7.9µM
Cc1noc(C)c1COc1cccc(C(=O)NCc2ccccc2Cl)c1	?	.	.	?	.	15.8µM
Cc1[nH]nc2c1C1(C(=O)Nc3ccc([N+](=O)[O-])cc31)C(C#N)=C(N)O2 (stereo not given)	.	.	.	.	.	.
COc1cccc(CSc2nc3ccccc3cc2C=O)c1	?	.	.	?	?	12.6µM
COC(=O)c1c(Cl)c2n3ccccc3c(C)c(-c3ccccc3)c-2c1C(=O)OC	.	.	/	.	13µM	.
O=C(/C(=C/O)N=Nc1ccccc1)c1cccs1	.	.	/	/	10µM	/
CCN(CC)c1ccc2ccc(=O)oc2c1	.	.	/	/	?	/
O=C(Cl)c1cccc([N+](=O)[O-])c1	/	/	/	/	11.2µM	.
Cc1ccc(N=Cc2cc(Cc3ccccc3Cl)cc([N+](=O)[O-])c2O)c(O)c1	/	.	/	/	11.2µM	/
CCC(=O)N1CCc2cc(CNS(=O)(=O)c3ccc(NC(=O)CC(C)C)cc3)ccc21	.	/	/	/	/	/
COCCCNC(=O)C(=O)NCC(c1ccc2c(c1)OCO2)N1CCOCC1 (stereo not given)	.	/	/	/	/	/
CC(=O)OCCCNc1cc(Sc2ccc(Cl)cc2)c2nonc2c1[N+](=O)[O-]	.	.	.	.	?	12.6µM
SMILES	Lamin A splicing	Luc counter	IMPase cell inh	PNC inhibitor	ALDH1A1 inh	HPGD inh
CCOc1ccc(NC(=O)CN2CCN(CC(=O)Nc3ccc(F)cc3)CC2)cc1	.	.	.	.	11.9µM	.
Cc1ccc2[nH]c3c(c2c1)CN(C(=O)CN1CC(C)OC(C)C1)CC3 (stereo not given)	.	.	.	?	11µM	.
O=C(CSc1nc(-c2ccco2)cc(C(F)(F)F)n1)Nc1ccc(C(=O)N2CCOCC2)cc1	.	.	.	-100	.	22µM
CCOC(=O)c1ccc(NC(=O)CSc2nnnn2C2CCCCC2)cc1	.	.	.	.	.	.
Oc1c(C(c2ccccc2)N2CCc3ccccc3C2)sc2ncnn12 (stereo not given)	?	.	.	.	7.1µM	32µM
Brc1ccc(OCc2ccccc2)c(CNCc2ccncc2)c1	.[0.0737 µM]	.	.	-109	2µM	.
Cc1noc(C)c1-c1ccc2ncnc(N3CCOCC3)c2c1	10µM	/	/	/	.	/
O=C(OCc1ccc2c(c1)OCO2)c1ccc(S(=O)(=O)N2CCCC2)cc1	.	.	.	.	?	.
COc1ccc2c(c1)C(=O)[C@H](OC(=O)N[C@H](C)C1CCCCC1)[C@@H](c1ccc(OC)c(Br)c1)O2	/	.	/	/	.	.
CCC(=O)n1nc(-c2ccco2)nc1SCc1ccccc1	.	.	.	?	?	12.6µM
Cc1cccc(-c2noc(CSc3nc(-c4ccc(F)cc4)cc(=O)[nH]3)n2)c1	.	/	/	/	/	/
COc1ccc(C2N=C(N)Nc3nc4ccccc4n32)cc1 (stereo not given)	.	/	/	/	/	/
O=C(OCc1cc(=O)n2nc(-c3cccs3)sc2n1)c1cccc(F)c1	.	/	/	/	/	/
CCOC(=O)NC(NC(=S)Nc1ccccc1OC)C(Cl)(Cl)Cl (stereo not given)	.	.	/	.	.	.
CCN(CC)CCN(C(=O)c1ccco1)c1nc2ccc(Br)cc2s1	.	/	/	/	/	/
CCN(CC)C(=O)CSc1nc2ccc(NC(=O)CSc3nccn3C)cc2s1	?	.	?	?	?	32µM
CS(=O)(=O)N1CCc2cc(-c3csc(NCC4CCCO4)n3)ccc21 (stereo not given)	.	.	.	?	14µM	40µM
N#CC1=C(N)NC(SCC(=O)O)=C(C#N)C12CCCC2	.	.	.	.	5.6µM	13µM
COC(=O)C/C=C1\c2ccccc2[C@H](OC)[C@H]1C	/	/	/	/	.[13.5 µM]	/
Cn1c(=O)cc(OCCCC(=O)NCc2ccco2)c2ccccc21	?	.	.	.	20µM	20µM
COc1ccc(/C=C(\C#N)C(=O)c2c(C)[nH]c3ccccc23)cc1OC	.	.	/	.	.	.
Cc1cccc(NC(=O)c2cc3c([nH]c2=O)CC(c2ccccc2)CC3=O)c1 (stereo not given)	.	/	/	/	/	/
N#C/C(=C\c1ccccc1[N+](=O)[O-])c1nc(C2CC2)cs1	.	.	/	.	10µM	.
C/C(=C\C(=O)C(F)(F)F)Nc1ccc(C)cc1	.	.	/	?	.	.
COc1ccc(CC(=O)N2CC(=O)N(CCc3ccccc3)C(=O)C2)cc1	.	.	.	.	10µM	.

Source: PubChem BioAssay (National Center for Advancing Translational Sciences (NCATS))
